From PubChem
Fam108B inh – Fam108B inhibition, counter-screen for RBBP9 inhibitors; recombinant Fam108B, FP-Rh probe fluorescence polarization; actives 0.33% (n = 300,000); inhibition, % at 9.51 µM;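 active means inhibition above the screen mean inhibition plus 3 SD, computed separately per campaign, cut at about 18% in these data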;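 further: inhibitors lower polarization as less probe binds the enzyme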
PAFAH1B2 inh – PAFAH1B2 (human) inhibition; AID 492953; actives 1.2% (n = 340,000); P68402; inhibition, % at 3.39 µM; recombinant PAFAH1B2, FP-rhodamine activity probe, fluorescence polarization;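 active means inhibition above the mean of all tested compounds plus 3 SD, cut at about 24% in these data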;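 further: 0% = enzyme with DMSO and 100% = wells lacking PAFAH1B2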
Target sequence (P68402 whole entry, looked up): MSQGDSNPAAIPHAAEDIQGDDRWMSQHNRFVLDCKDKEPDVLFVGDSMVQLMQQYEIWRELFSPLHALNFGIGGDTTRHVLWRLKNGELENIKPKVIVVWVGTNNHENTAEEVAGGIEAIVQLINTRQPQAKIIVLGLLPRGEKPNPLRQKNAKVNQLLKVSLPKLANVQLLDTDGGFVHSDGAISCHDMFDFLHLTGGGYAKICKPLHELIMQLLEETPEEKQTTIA
pPAFAH inh – inhibitors of human plasma PAF acetylhydrolase (pPAFAH); recombinant pPAFAH, FP-rhodamine probe fluorescence polarization; AID 463082; inhibition, % at 3.39 µM; Q13093; actives 1.5% (n = 330,000);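 active means inhibition above the mean inhibition across the screen plus 3 SD, cut at about 25% in these data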;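 further: inhibitors block binding of the rhodamine activity-based probe so polarization drops; 0% = enzyme with DMSO and 100% = wells lacking pPAFAH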
PME-1 primary – blocks human protein phosphatase methylesterase 1 | inhibition, % at 5.9 µM | Q9Y570 | actives 0.53% (n = 320,000) | recombinant PME-1, FP-Rh probe fluorescence polarization;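 active means inhibition above the campaign mean of all compounds plus 3 SD, cut at about 26% in these data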;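 further: competitive labeling of PME-1 active site by serine hydrolase directed probe; 0% = PME-1 with DMSO and 100% = wells lacking PME-1 enzyme; inhibitors block probe labeling so polarization falls and inhibition rises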
PAFAH2 inh – inhibitors of human PAFAH2; Q99487; recombinant PAFAH2, FP-rhodamine activity probe, fluorescence polarization; inhibition, % at 3.39 µM; actives 0.99% (n = 340,000); AID 492956;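 active means inhibition above the mean over all tested compounds plus 3 SD, cut at about 30% in these data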;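 further: inhibitors block probe labeling of enzyme so polarization drops; 0% = enzyme with DMSO and 100% = wells lacking PAFAH2 protein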
PAFAH1B3 FP inh – blocks human PAF acetylhydrolase 1B catalytic subunit 3; Q15102; recombinant PAFAH1B3, FP-rhodamine probe, fluorescence polarization; actives 0.28% (n = 340,000); inhibition, % at 3.39 µM;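 active means inhibition above the screen-wide average of all tested compounds plus 3 SD, cut at about 25% in these data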;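 further: 0% = enzyme with DMSO only and 100% = wells lacking PAFAH1B3 protein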
Target sequence (Q15102 whole entry, looked up): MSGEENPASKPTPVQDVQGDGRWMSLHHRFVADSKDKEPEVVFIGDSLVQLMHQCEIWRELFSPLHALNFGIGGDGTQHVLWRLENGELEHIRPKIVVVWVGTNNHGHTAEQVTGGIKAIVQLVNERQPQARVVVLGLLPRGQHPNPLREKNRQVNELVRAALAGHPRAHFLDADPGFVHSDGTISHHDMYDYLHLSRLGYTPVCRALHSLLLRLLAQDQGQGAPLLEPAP
PAFAH2 confirm – confirmation of human PAFAH2 inhibitors; shares compounds with PAFAH2 inh; recombinant PAFAH2, FP-rhodamine activity probe, fluorescence polarization; inhibition, % at 3.39 µM; actives 65% (n = 2,300); AID 493030;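 active means mean inhibition over three repeats above a set limit taken from the earlier primary screen, cut at about 30% in these data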;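 further: inhibitor blocks binding of rhodamine activity probe so polarization falls; 0% = enzyme with DMSO and 100% = wells lacking PAFAH2 protein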
Active calls of the source: *; nt = no result given. Sampled rows, rich in hits. Any-hit rate of the full collection: about 2.9%.

SMILES | Fam108B inh | PAFAH1B2 inh | pPAFAH inh | PME-1 primary | PAFAH2 inh | PAFAH1B3 FP inh | PAFAH2 confirm
Oc1ccc(/C=N/N=C/c2ccc(O)c(O)c2)cc1O | -8.7 | -0.4 | 8.6 | -26.3 | 54.0* | -2.8 | 13.7
Cc1cc(C)c(NC(=O)COC(=O)c2ccc([N+](=O)[O-])s2)c(C)c1 | 3.3 | 5.6 | 1.3 | -7.8 | 20.1 | 13.2 | nt
O=C(COC(=O)c1cccc(F)c1)NCCC1=CCCCC1 | nt | 1.1 | 22.4 | nt | 17.5 | 5.1 | nt
CCCCOC(=O)Nc1nnc(Cc2ccc(Cl)cc2)s1 | -4.2 | 3.0 | -4.0 | -7.1 | 1.2 | -4.4 | nt
CN(C)CCNC(=O)c1cc2c(=O)n(C)c3ccccc3c2n1C | 3.0 | 1.9 | -5.7 | 1.5 | 46.8* | 10.6 | 2.0
CC1CCc2sc(C(=O)OCC(=O)NC(C)C)cc2C1 (stereo unspecified) | 9.1 | 1.3 | -0.8 | 12.4 | 31.0* | -2.6 | 28.9
O=C(CN1C(=O)NC(Cc2c[nH]c3ccccc23)C1=O)NCC(F)(F)F (stereo unspecified) | 7.0 | 1.4 | -1.4 | 0.1 | -5.2 | 9.9 | nt
O=C1CCCN1C(=O)CSc1nnnn1-c1ccccc1 | nt | 11.7 | 1.9 | 3.8 | 36.7* | 5.7 | 30.7*
O=C(COC(=O)C1C2CC3OC(=O)C1C3C2)Nc1cccc(C(F)(F)F)c1 (stereo unspecified) | 1.2 | -1.8 | 6.8 | -3.0 | 70.8* | 9.6 | 78.5*
COc1cc(C(=O)OCC(=O)Nc2cc(S(=O)(=O)N3CCOCC3)ccc2C)ccc1OCC(C)C | 0.8 | -2.5 | 5.7 | -0.7 | 57.7* | 1.2 | 49.2*
CC1CCCC(NC(=O)C2CCN(C(=O)Nc3ccccc3)CC2)C1C (stereo unspecified) | 2.5 | 3.1 | 0.4 | -0.8 | 4.2 | 1.1 | nt
CC(C)COc1ccc(C(=O)OCC(=O)NCc2cccs2)cc1 | nt | 3.9 | 12.8 | nt | 40.6* | 9.4 | 36.8*
CCOC(=O)Cn1c(C)[n+](CC(=O)c2ccccc2)c2ccccc21 | -0.2 | -2.8 | 3.3 | 2.9 | 5.2 | 1.6 | nt
COc1ccccc1NS(=O)(=O)c1ccc(O)c(C(=O)OCC(=O)c2ccc(Cl)cc2Cl)c1 | -7.2 | 13.1 | 9.8 | 2.7 | 37.9* | 4.2 | 23.1
CCCn1c(N)c(N(CCOC)C(=O)c2c(CC)noc2C)c(=O)[nH]c1=O | nt | 2.1 | nt | nt | 4.1 | -3.3 | nt
CCCc1cc(=O)[nH]c(SCC(=O)N2CC3(C)CC2CC(C)(C)C3)n1 (stereo unspecified) | nt | 22.2 | 1.5 | 0.9 | 36.3* | 7.0 | 14.5
COc1ccc(/C=C/C(=O)OCC(=O)Nc2ccc(Cl)c(S(=O)(=O)N(C)C)c2)cc1OC | -11.6 | -4.8 | 15.4 | -13.3 | 83.8* | -2.9 | 75.1*
CN(C)C(=O)c1nc2ccc(Cl)cn2c1CN1CCCC(OCc2cccnc2)C1 (stereo unspecified) | 0.7 | -3.4 | -4.4 | 1.3 | 0.8 | -0.6 | nt
C=C1CC2(CC(c3ccccc3)OC(c3ccccc3)C2)OC1=O (stereo unspecified) | nt | 0.4 | nt | nt | 4.9 | -1.4 | nt
COc1ccc(Nc2nnc(SC(C(=O)Nc3cc(C)ccc3C)c3ccccc3)s2)cc1 (stereo unspecified) | 4.8 | -2.5 | 1.6 | 0.4 | 10.3 | 3.2 | nt
CC(=O)NCc1ccc(-c2nc3ccccc3s2)cc1 | -2.4 | -0.2 | 6.1 | 1.5 | 3.5 | 3.3 | nt
COc1cc2ccccc2cc1C(=O)N1CCc2ccccc21 | nt | 3.9 | nt | nt | 5.0 | -6.9 | nt
O=C(COC(=O)/C=C/c1cccc(F)c1)Nc1ccccc1 | 1.3 | 2.5 | 10.4 | -7.6 | 76.5* | 11.8 | 82.0*
COc1cc(NC(=O)COC(=O)c2ccccc2SCC(=O)N2CCCC2)cc(OC)c1 | 1.4 | 7.8 | 3.8 | -0.8 | 41.7* | 4.4 | 23.6
NC(=O)C1CC(=O)N(c2ccc(OCC(=O)N3CCCC3)cc2)C1 (stereo unspecified) | nt | 1.7 | nt | nt | 57.5* | 6.2 | 47.6*
SMILES | Fam108B inh | PAFAH1B2 inh | pPAFAH inh | PME-1 primary | PAFAH2 inh | PAFAH1B3 FP inh | PAFAH2 confirm
CN1CCC=C(C(=O)N2c3ccccc3Sc3ccc(Cl)cc32)C1 | 1.5 | -4.1 | 5.4 | 5.3 | 0.3 | 10.5 | nt
COc1ccc(-c2nc3ccccc3s2)cc1NC(C)=O | -3.6 | 0.8 | 1.3 | 1.4 | 41.2* | 18.8 | 2.8
CCOc1ccc(C(=O)OCC(=O)NC(C)C)cc1 | 1.2 | -0.9 | 2.2 | 0.3 | 55.4* | -0.3 | 42.8*
CC(C)Cc1nccs1 | 4.1 | 5.0 | 3.4 | -4.6 | -9.9 | 6.8 | nt
Cc1ccc2nc(-c3cccs3)oc(=O)c2c1 | 8.3 | -0.8 | 1.6 | -5.9 | 54.2* | 10.8 | 53.9*
O=C(COC(=O)c1cccs1)NCC1CCCO1 (stereo unspecified) | 1.7 | 2.9 | 4.7 | -2.6 | 35.4* | 0.1 | 15.6
COc1cccc(NC(=O)COC(=O)C2C3CC4OC(=O)C2C4C3)c1 (stereo unspecified) | -1.3 | 1.4 | 5.2 | -8.6 | 78.8* | 10.6 | 68.5*
N#Cc1ccc(NC(=O)c2cc(S(=O)(=O)N3CCOCC3)ccc2N2CCCC2)cc1 | 1.4 | 5.0 | 2.7 | -3.3 | -6.3 | -2.6 | nt
COCC(=O)Nc1cccc(Br)c1 | -1.0 | 1.0 | 1.9 | 0.7 | -0.1 | 2.0 | nt
COc1cc2c(C(F)(F)F)c(-c3ccsc3)oc(=O)c2cc1OC | nt | 1.6 | 8.2 | nt | 58.9* | 7.1 | 39.0*
N#Cc1ccc(C(=O)NCC2CCCCC2)cc1 | 4.8 | 5.0 | 2.1 | -5.9 | -0.3 | 2.1 | nt
CC(C)CCCCCCCCCCCCC(=O)NCC(=O)NC1C(O)C(O)C(Nc2ncnc3nc[nH]c23)OC1C(O)CO (stereo unspecified) | nt | -4.4 | nt | nt | -4.9 | 2.5 | nt
O=[N+]([O-])c1ccc(Nc2ccccc2)c2nonc12 | -1.9 | 6.3 | 11.1 | -4.5 | -2.0 | 14.2 | nt
CCc1ccc(NC(=O)CSc2nc3ccccc3c(=O)n2CCCC(=O)NCCCN2CCOCC2)cc1 | -1.5 | 3.0 | 2.7 | -4.2 | 196.1* | 5.9 | 1.9
CCOC(=O)c1c(CC(C)C)csc1/N=C/C1C(=O)CCCC1=O | 2.6 | 13.5 | 5.9 | 3.1 | 33.4* | -1.5 | 25.1
Cc1ccc(S(=O)(=O)N2CCOCC2)cc1NC(=O)COC(=O)c1ccc(Cl)nc1 | nt | 2.6 | 5.0 | nt | 6.9 | 5.6 | nt
Cc1noc(NC(=O)c2ccccc2C(F)(F)F)c1C#N | -0.4 | 0.8 | 2.9 | 2.7 | 37.5* | 7.7 | 1.4
CN(CCc1ccccc1)C(=O)c1cc(COc2ccc(F)cc2Cl)on1 | 0.2 | 1.7 | 1.3 | 5.8 | -2.4 | 1.6 | nt
O=C(OCc1nc2ccccc2[nH]1)C12CC3CC(CC(C3)C1)C2 | 1.8 | 9.0 | 2.4 | 0.9 | 56.7* | -6.7 | 49.3*
CCOC(=O)/C=C1\CN(C(C)c2ccccc2)S(=O)(=O)c2ccccc21 (stereo unspecified) | -4.1 | 0.3 | 8.3 | 1.2 | 12.4 | 8.9 | nt
CN(CC(=O)Nc1cccc(F)c1)C(=O)c1ccc2c(c1)CC(c1ccccc1)OC2=O (stereo unspecified) | nt | 6.0 | nt | nt | 0.3 | -9.5 | nt
CSCC[C@H](NC(=O)Nc1ccc(OC(F)(F)F)cc1)C(=O)O | 1.1 | 8.5 | 6.2 | 0.9 | -0.6 | 4.5 | nt
